The structures appear in SMILES notation. “And” between values parts separate entries of the source, which are not always exact repeats. Equal entries are not always repeated. Results filed as inconclusive are left out. The source holds several records for some structures; these can differ, active in one and inactive in another. The source made the active and inactive calls. Unless noted, calls follow the shape of the dose curve; as a rule, active = well fitted curve in the direction sought with a large enough effect in the repeat runs; inconclusive = weak or mixed curves; inactive = no such curve, though single readings can be large; an effect the other way counts as inactive or inconclusive.

The values below come from PubChem BioAssay (Tox21).

Assay [1] in a line: qHTS assay to identify small molecule antagonists of the sonic hedgehog signaling (Shh) pathway (AID 1259369; calls by dose curve; also: nearly all actives have a fitted effect of over 45% in size; also: potency is read from the fitted curve at half-maximal effect). In short, it runs like this: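 Luminescence readout: firefly Luc under Gli1 response element in 3T3Gli1-Luc cells (NIH/3T3 clone). Antagonist mode, stimulation by conditioned medium; compound exposure 24hr at 37 C, 5% CO2.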
Assay [2] can be described thus: qHTS assay to identify small molecule agonists of the androgen receptor (AR) signaling pathway in the presence of an antagonist - cell viability counter screen (AID 1259379). Also: nearly all actives have a fitted effect of over 25% in size. Also: potency is read from the fitted curve at half-maximal effect.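 As to activity change, negative = cytotoxicity: MDA-kb2 human breast cancer cells carrying an MMTV luciferase reporter; series mostly up to about 92 µM.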 In short, it runs like this:
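Viability counter screen: CellTiter-Fluor fluorescence, measured in the same wells as the luciferase read-out. MDA-kb2 cells, 3,000/well, with nilutamide at 3.0uM final and compounds at 15 concentrations, 16 hr at 37C, 0% CO2.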

Assay [3] is described as follows: qHTS assay to identify small molecule agonists of the estrogen receptor beta (ER-beta) signaling pathway - cell viability counter screen (AID 1259380). Also: nearly all actives have a fitted effect of over 30% in size. In short, it runs like this:
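Luminescence read-out (CellTiter-Glo, 30 min, room temp) taken in the same wells as the beta-lactamase reporter assay; ER-beta-UAS-bla HEK293T cells exposed to DMSO-dissolved compounds for 16 hr at 37C in 2% charcoal-stripped FBS medium.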
(In general: In qHTS, concentration-response curves come from the screen itself.)

A short description of assay [4]: qHTS assay to identify small molecule antagonists of the estrogen receptor beta (ER-beta) signaling pathway - cell viability counter screen (AID 1259382). Also: nearly all actives have a fitted effect of over 55% in size. Also: potency is read from the fitted curve at half-maximal effect.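 As to activity change, negative = cytotoxicity: HEK293T cells carrying ER-beta-UAS-bla reporter stimulated with estradiol; series mostly up to about 92 µM.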 In short, it runs like this:
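Luminescent ATP read-out (CellTiter-Glo, 30 min, RT) taken in the same wells as the bla reporter assay. HEK293T ER-beta-UAS-bla cells in 2% charcoal-stripped FBS were exposed to compounds with 1nM E2 for 16 hr at 37C.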

Assay [5] is described as follows: qHTS assay to identify small molecule agonists or antagonists of the thyroid stimulating hormone receptor (TSHR) signaling pathway - wild type cell line counter screen (AID 1259384; calls by dose curve). The procedure, abridged:
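Counter screen in untransfected Hek293: compounds (15-point titration, triplicate) plus phosphodiesterase inhibitor Ro20-1724 added after 18 h plating; 30 min RT. Intracellular cAMP via competitive d2/cryptate immunoassay, 1 h incubation.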

Assay [6] has as its target Thyrotropin receptor (Homo sapiens) (UniProt P16473). Nature of the assay: qHTS assay to identify small molecule antagonists of the thyroid stimulating hormone receptor (TSHR) signaling pathway (AID 1259385; calls by dose curve; also: nearly all actives have a fitted effect of over 20% in size). In short, it runs like this:
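Antagonist mode: compound-treated TSHR-expressing HEK293 cells were stimulated with 1.5 ng/mL TSH (final) in presence of Ro20-1724 for 30 min at RT. HTRF cAMP detection after 1 h; each compound tested at 15 concentrations, triplicate.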

Assay [7] is described as follows: qHTS assay to identify small molecule agonists of the estrogen receptor alpha (ER-alpha) signaling pathway in the presence of an antagonist - cell viability counter screen (AID 1259386). Also: nearly all actives have a fitted effect of over 30% in size. Also: potency is read from the fitted curve at half-maximal effect. As to activity change, negative = cytotoxicity: series mostly up to about 92 µM. In short, it runs like this: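 Read-out: CellTiter-Fluor fluorescence after 1hr reagent incubation, measured in the same wells as the luciferase readout. VM7Luc4E2 cells were exposed to 15 compound concentrations with 10.0nM ICI-182,780 for 22hr at 37C.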

Assay [8] concerns the target Progesterone receptor (Homo sapiens) (UniProt P06401). The experiment in a line: qHTS assay to identify small molecule agonists of the progesterone receptor (PR) signaling pathway (AID 1346784; calls by dose curve; also: nearly all actives have a fitted effect of over 30% in size). The procedure, abridged:
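PR-UAS-bla HEK 293T cells (beta-lactamase reporter under UAS) in 2% charcoal-stripped FBS, dosed with 23 nL compound after 6 hr, incubated 16hr at 37C. LiveBLAzer B/G FRET substrate added, fluorescence read after 2 hours.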

For assay [9] the target is unchanged. The experiment in a line: qHTS assay to identify small molecule antagonists of the progesterone receptor (PR) signaling pathway (AID 1346795; active = well fitted inhibition curve with a large enough effect in the signal ratio in the repeat runs, not every such curve was filed as active; the % refers to the signal ratio; also: potency is read from the fitted curve at half-maximal effect). In short, it runs like this: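 PR-UAS-bla HEK293T cells with beta-lactamase reporter under UAS control, in 2% charcoal-stripped FBS, treated with compounds plus 1 nM promegestone (R5020, final) for 16 hr at 37C. Read-out: FRET beta-lactamase substrate fluorescence after 2 hr at room temperature.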

A short description of assay [10]: qHTS assay to identify small molecule antagonists of the progesterone receptor (PR) signaling pathway - cell viability counter screen (AID 1346798). Also: nearly all actives have a fitted effect of over 50% in size. Also: potency is read from the fitted curve at half-maximal effect. As to activity change, negative = cytotoxicity: series mostly up to about 92 µM. In short, it runs like this:
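PR-UAS-bla HEK293T cells, 3,000/well in 2% charcoal-stripped FBS medium, dosed with compounds plus R5020 agonist and incubated 16 h at 37C. Viability then measured in the same wells by CellTiter-Glo luminescence after 30 min at RT.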

A short description of assay [11]: qHTS assay to identify small molecule antagonists of the TGF-beta/Smad signaling pathway - cell viability counter screen (AID 1346824). Also: nearly all actives have a fitted effect of over 50% in size. The procedure, abridged: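 Cytotoxicity counter-screen run in the same wells as the beta-lactamase Smad reporter read: CellTiter-Glo luminescence after 30 min at room temperature. HEK 293T SBE-bla cells had 5 hr compound exposure at 37 C with TGF-beta1 (0.25 ng/mL stock).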

Assay [12] is described as follows: qHTS assay to identify small molecule agonists of the TGF-beta/Smad signaling pathway - cell viability counter screen (AID 1346829). Also: top concentration of the series differs between compounds; nearly all actives have a fitted effect of over 45% in size. The procedure, abridged: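 In parallel with the Smad reporter read, viability of HEK 293T cells stably carrying SBE-bla is quantified by ATP luminescence following 5 hr compound treatment.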
Assay [13] in a line: qHTS assay to identify small molecule agonists of the TGF-beta/Smad signaling pathway (AID 1346859; active = well fitted activation curve with a large enough effect in the signal ratio in the repeat runs, not every such curve was filed as active; the % refers to the signal ratio; also: series mostly up to about 77 µM). In short, it runs like this: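 SBE-bla HEK293T cells plated overnight, then compound exposure for 5 h at 37 C. Beta-lactamase reporter read with LiveBLAzer B/G FRET substrate after 2 h at room temperature, fluorescence at 405 nm excitation, 460/530 nm emission.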
The target in assay [14] is Estrogen receptor (Homo sapiens) (UniProt P03372). Nature of the assay: qHTS assay to identify small molecule agonists of the estrogen receptor alpha (ER-alpha) signaling pathway in the presence of an antagonist (AID 1259383; calls by dose curve; also: nearly all actives have a fitted effect of over 15% in size; also: potency is read from the fitted curve at half-maximal effect; as to activation: top concentration of the series differs between compounds). In short, it runs like this:
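Luciferase luminescence (ONE-Glo, 30min at room temperature) measured in VM7Luc4E2 cells after 22hr compound exposure at 15 concentrations, with 10.0nM ICI-182,780 final present; cells express endogenous ER-alpha and carry four EREs upstream of luciferase.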

The target in assay [15] is Thyrotropin-releasing hormone receptor (Homo sapiens) (UniProt P34981). The experiment in a line: qHTS assay to identify small molecule antagonists of the thyrotropin-releasing hormone receptor (TRHR) signaling pathway (AID 1346877; active = well fitted inhibition curve with a large enough effect in the repeat runs, not every such curve was filed as active; also: series mostly up to about 51 µM). The procedure, abridged:
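HEK293/TRHR cells, 18 h, 37 °C; Ca2+ dye 2 h; cpd 5 min RT; TRH 1 nM final; fluorescence read 3 min, 1 s intervals; 15 concs, triplicate.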

The target is the same in assay [16]. Nature of the assay: qHTS assay to identify small molecule agonists of the thyrotropin-releasing hormone receptor (TRHR) signaling pathway (AID 1346891; calls by dose curve; also: series mostly up to about 58 µM). In short, it runs like this: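 HEK293 cells expressing TRHR plated 18 h at 37 C/5% CO2, calcium dye-loaded 2 h at 37 C, then compound added (agonist mode); kinetic calcium fluorescence read 3 min at 1 s intervals; 15 concentrations in triplicate.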

Assay [17] in a line: qHTS assay to identify small molecule agonists of the progesterone receptor (PR) signaling pathway - cell viability counter screen (AID 1346799; calls by dose curve; also: nearly all actives have a fitted effect of over 45% in size). In short, it runs like this:
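Counter screen in the PR-UAS-bla HEK293T wells (2% charcoal-stripped FBS, 16 h compound exposure at 37 C) after the bla read. CellTiter-Glo added, 30 min at room temperature, luminescence read as cell viability.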
% is scaled to controls: 0 for no effect and ±100 for the full control effect.

Sequence of Progesterone receptor (Homo sapiens) (P06401 whole entry, looked up): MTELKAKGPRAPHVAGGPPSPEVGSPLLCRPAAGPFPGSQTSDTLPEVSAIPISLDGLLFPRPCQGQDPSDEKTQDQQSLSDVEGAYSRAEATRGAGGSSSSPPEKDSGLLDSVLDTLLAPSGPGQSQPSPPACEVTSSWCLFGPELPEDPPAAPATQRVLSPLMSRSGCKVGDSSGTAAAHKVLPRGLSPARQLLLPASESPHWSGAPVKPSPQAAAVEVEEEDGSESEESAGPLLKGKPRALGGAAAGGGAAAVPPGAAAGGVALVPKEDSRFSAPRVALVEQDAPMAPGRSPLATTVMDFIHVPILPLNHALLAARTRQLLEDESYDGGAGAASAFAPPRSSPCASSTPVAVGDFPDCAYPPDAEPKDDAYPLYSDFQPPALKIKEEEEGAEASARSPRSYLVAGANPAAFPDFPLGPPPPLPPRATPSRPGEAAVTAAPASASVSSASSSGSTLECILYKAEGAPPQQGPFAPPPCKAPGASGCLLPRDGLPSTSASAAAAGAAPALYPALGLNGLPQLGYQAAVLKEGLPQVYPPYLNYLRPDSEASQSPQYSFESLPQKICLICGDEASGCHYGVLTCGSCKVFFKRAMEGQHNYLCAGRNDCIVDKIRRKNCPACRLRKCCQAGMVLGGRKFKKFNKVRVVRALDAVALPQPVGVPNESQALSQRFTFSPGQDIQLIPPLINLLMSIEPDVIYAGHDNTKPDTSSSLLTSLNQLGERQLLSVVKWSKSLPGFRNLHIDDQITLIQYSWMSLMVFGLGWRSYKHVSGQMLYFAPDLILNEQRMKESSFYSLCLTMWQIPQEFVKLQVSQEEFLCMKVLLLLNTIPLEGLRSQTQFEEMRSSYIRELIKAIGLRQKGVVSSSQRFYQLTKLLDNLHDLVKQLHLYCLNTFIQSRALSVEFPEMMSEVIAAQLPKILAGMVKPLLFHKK
Sequence of Thyrotropin receptor (Homo sapiens) (P16473 whole entry, looked up): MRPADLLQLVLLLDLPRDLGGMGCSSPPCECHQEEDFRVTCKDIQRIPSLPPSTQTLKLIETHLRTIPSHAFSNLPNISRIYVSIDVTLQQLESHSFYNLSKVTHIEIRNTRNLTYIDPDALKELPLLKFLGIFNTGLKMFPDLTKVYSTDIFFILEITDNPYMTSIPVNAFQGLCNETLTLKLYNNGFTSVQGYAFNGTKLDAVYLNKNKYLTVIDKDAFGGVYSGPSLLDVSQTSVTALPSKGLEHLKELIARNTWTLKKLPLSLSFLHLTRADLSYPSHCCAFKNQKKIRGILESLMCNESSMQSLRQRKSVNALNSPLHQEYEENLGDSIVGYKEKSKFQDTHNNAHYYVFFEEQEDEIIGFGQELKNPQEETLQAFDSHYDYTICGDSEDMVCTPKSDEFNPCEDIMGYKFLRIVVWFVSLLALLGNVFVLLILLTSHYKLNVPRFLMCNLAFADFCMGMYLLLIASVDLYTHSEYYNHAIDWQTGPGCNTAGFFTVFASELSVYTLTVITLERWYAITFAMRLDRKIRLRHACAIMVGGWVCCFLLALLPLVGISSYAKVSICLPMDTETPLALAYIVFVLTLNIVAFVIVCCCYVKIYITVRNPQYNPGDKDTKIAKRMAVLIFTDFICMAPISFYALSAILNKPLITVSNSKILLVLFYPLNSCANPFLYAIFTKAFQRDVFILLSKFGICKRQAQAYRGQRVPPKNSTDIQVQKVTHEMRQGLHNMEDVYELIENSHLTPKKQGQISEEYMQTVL
Sequence of Estrogen receptor (Homo sapiens) (P03372 whole entry, looked up): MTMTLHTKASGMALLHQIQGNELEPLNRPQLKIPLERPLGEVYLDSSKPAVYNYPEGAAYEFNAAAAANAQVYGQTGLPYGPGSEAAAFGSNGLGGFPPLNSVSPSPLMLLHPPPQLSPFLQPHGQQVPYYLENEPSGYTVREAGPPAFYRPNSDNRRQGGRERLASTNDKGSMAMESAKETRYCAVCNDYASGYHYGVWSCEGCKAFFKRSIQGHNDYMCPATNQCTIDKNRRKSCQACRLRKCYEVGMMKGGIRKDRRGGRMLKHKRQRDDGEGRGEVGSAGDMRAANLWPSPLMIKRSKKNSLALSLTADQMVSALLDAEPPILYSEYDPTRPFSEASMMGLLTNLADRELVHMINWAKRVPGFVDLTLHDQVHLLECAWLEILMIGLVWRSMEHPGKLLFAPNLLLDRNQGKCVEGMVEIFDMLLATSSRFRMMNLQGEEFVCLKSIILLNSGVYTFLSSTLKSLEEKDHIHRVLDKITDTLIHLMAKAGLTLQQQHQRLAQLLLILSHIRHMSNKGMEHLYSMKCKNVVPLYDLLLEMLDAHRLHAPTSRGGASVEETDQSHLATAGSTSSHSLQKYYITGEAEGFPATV
Sequence of Thyrotropin-releasing hormone receptor (Homo sapiens) (P34981 whole entry, looked up): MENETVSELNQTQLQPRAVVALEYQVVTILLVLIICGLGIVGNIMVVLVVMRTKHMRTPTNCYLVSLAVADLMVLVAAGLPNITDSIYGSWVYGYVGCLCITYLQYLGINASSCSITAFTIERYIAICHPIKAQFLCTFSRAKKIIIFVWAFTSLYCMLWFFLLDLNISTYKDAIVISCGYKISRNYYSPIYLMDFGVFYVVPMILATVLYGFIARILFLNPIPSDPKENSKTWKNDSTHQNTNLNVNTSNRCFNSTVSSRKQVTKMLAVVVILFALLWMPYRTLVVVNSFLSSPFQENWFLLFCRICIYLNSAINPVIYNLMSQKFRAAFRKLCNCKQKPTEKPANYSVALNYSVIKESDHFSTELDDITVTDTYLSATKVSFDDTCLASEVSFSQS

`CC(C)=CCC/C(C)=C\CO`: the Potency result in assay [1], in [2], in assay [3], in assay [4], in assay [6] and in [7] was “inactive” each time. The Potency entry in assay [8], in assay [9], in assay [10], in [11] and in [12] was “inactive” each time. The result in [5] and in assay [13] was inactive.
`CCC(C)OC(=O)c1ccc(O)cc1` (stereo not drawn): the Potency entry in assay [1], in assay [2], in assay [3], in [4], in assay [6] and in assay [7] was “inactive” each time. The Potency result in [8], in [10], in [11], in assay [12], in assay [15] and in [16] was “inactive” each time. The Potency in assay [14] is 19.4 µM (active) and 48.6 µM (active); in [9] it was 48.9 µM (active) and 54.5 µM (active). For the same compound, the outcome in assay [5] and in [13] was inactive.
As for `CC(C)OC=O`, in assay [1], the Potency was 32.6 µM (active) and inactive. Also, the Potency entry in assay [2], in assay [3], in [4], in [14], in [6] and in [7] was “inactive” each time. For the same compound, the Potency result in assay [8], in assay [9], in assay [10], in assay [11], in assay [12] and in assay [15] was “inactive” in each case. In addition, the Potency entry in assay [16] was “inactive”. The compound was called inactive in [5] and in assay [13].
With `O=C(c1ccccc1)c1ccc(O)cc1O`, the Potency in [1] is 27.8 µM (active); in [4], 62.3 µM (active) and inactive; in assay [14] it was 19.7 µM (active) and 30.6 µM (active); in assay [9] it was 15.7 µM (active) and 19.3 µM (active); in [10] it was 49.5 µM (active). The Potency result in assay [2], in assay [3], in [6], in assay [7], in assay [8] and in [11] was “inactive” each time. In addition, the Potency entry in [12], in assay [15] and in [16] was “inactive” each time. Moreover, the result in assay [5] and in [13] was inactive.
For the compound `O=C(Nc1ccc([N+](=O)[O-])cc1Cl)c1cc(Cl)ccc1O`, the Potency was 1.93 µM (active) and 1.46 µM (active) in assay [2]; 2.17 µM (active) in assay [4]; 77 nM (active) in assay [14]; 1.37 µM (active) and 1.3 µM (active) in [7]; 30.6 µM (active) in assay [9]; 30.6 µM (active) in assay [10]. For the same compound, the activity change, negative = cytotoxicity in [4] is -26.7% [at 19 µM] (inactive); in [10] it was -2.12% [at 18.9 µM] (inactive). In addition, the activation was -10.6% [at 19 µM] (inactive) in [14] and 2.96% [at 19 µM] (inactive) in [8]. For the same compound, the result in [5] was inactive. In addition, the Potency entry in assay [6] is “inactive”.
In the case of `CC(C)Oc1ccc2c(=O)c(-c3ccccc3)coc2c1`, the Potency entry in [1], in [4], in [6], in assay [7], in assay [8] and in assay [9] was “inactive” each time. Further, the Potency entry in [11] and in assay [12] was “inactive” in each case. The call in assay [5] and in assay [13] was inactive.
`COC(=O)Nc1nc2ccc(S(=O)c3ccccc3)cc2[nH]1` (stereo not drawn): the Potency in [1] is 2.37 µM (active). The Potency entry in [2], in [3], in assay [4], in [14], in assay [7] and in [8] was “inactive” each time. Moreover, the Potency entry in assay [10], in assay [17], in assay [11], in assay [12], in assay [15] and in assay [16] was “inactive” in each case. In addition, the outcome in [13] was inactive.
As to `C=C(C)C1CC=C(C)CC1` (stereo not drawn), the Potency result in assay [1], in assay [2], in assay [4], in assay [14], in assay [7] and in assay [8] was “inactive” throughout. The Potency entry in [9], in assay [10], in assay [11] and in assay [12] was “inactive” in each case. For the same compound, the outcome in assay [13] was inactive.
